# Experimental data as given in paper PMC7819943, “Rice protein-binding microarrays: a tool to detect cis-acting elements near promoter regions in rice”.
# The full ranking holds about 35,000 sequences; the median of “fluorescence intensity (a.u.)” is about 10,000, and the highest 2% start at about 52,000. Many of the other results were omitted from the sample, so the highest values are more common in it than they were.
# Molecular target: T1, OsWOX13 (Oryza sativa, UniProt Q5QMM3 1-267)
# T1 sequence: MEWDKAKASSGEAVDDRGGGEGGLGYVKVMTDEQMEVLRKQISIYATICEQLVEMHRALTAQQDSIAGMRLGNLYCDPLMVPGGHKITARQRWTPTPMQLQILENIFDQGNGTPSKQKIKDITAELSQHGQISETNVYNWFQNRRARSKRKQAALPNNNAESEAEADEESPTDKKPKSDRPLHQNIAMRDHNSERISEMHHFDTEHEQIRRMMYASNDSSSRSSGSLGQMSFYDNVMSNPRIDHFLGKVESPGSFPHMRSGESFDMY
# Test: protein-binding microarray (RPBM); PBS, 2% BSA, 51.3 ng/ul salmon testes DNA, 50 uM zinc acetate, 200 nM TF, 25 C, 1 h; high values mean tight binding
# Conditions: protein: recombinant; tags: N-terminal polyhistidine and DsRed monomer fusion (pET32a); label: CyDye5-dUTP incorporated in the synthesized complementary strand; 3' TTTTT single-stranded linker to array surface; dsDNA, one strand shown
# Procedure, shortened: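 Transcription factors were each fused at the N-terminus to a polyhistidine tag plus DsRed and expressed in E. coli BL21-CodonPlus before Ni–NTA purification. Binding to a double-stranded custom Agilent array was carried out with 200 nM protein at 25 °C for 1 h in PBS, 2% BSA, salmon testes DNA and 50 µM zinc acetate. The binding signal is per-feature fluorescence intensity, in arbitrary units, on an Axon 4000B scanner.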
row,Sequence,binding signal
1,TGGAATGATGGATAAAGTCCAAGTTTGACCTGAGTCAAAGCGGAGTCACCTAGTGCAG,6270 fluorescence intensity (a.u.)
2,AGGCACTAAAATAATCTAATTGATTAACTAATCGGTCACCCGGAGTCACCTAGTGCAG,25300 fluorescence intensity (a.u.)
3,AAGTTTCAAAATTTAAATTTTGACCGCATGCAGCTGATAACGGAGTCACCTAGTGCAG,4610 fluorescence intensity (a.u.)
4,AGTAATTATTAATTATTTTCCTATCATTTGATTTATTGTTCGGAGTCACCTAGTGCAG,35700 fluorescence intensity (a.u.)
5,TCTTGATTGGTTGTTTTGGTTTGTTTCTTATTTATGTTTGCGGAGTCACCTAGTGCAG,54100 fluorescence intensity (a.u.)
6,TGTAACTATTATATAAATTGGCTATTAAGTTTGACTATAGCGGAGTCACCTAGTGCAG,17800 fluorescence intensity (a.u.)
7,CTAATTAGTTTTGGTTAGTACTTATAATTTTGTCCTAATGCGGAGTCACCTAGTGCAG,15700 fluorescence intensity (a.u.)
8,TACTAAATTGACTATGGACGATTTAGAGCTCGTAGTTGGCCGGAGTCACCTAGTGCAG,53600 fluorescence intensity (a.u.)
9,TGCCGATTGATCTTTTATCCTTTGGGGCATATGCTCGAGTCGGAGTCACCTAGTGCAG,24400 fluorescence intensity (a.u.)
10,CTCAAATTATTGTTAAACCTTCATATAAATCGACCCCAATCGGAGTCACCTAGTGCAG,7650 fluorescence intensity (a.u.)
11,TCAATCAATTAATTAATTAATCGAATTGTGTTATATCTCTCGGAGTCACCTAGTGCAG,51000 fluorescence intensity (a.u.)
12,AGTCAAATTAATCACGCAGCTGAATGCTGAATAATGTGTCCGGAGTCACCTAGTGCAG,24000 fluorescence intensity (a.u.)
13,ATAATTGATAATGAAGACCAAGGAAATGCTTCTTTGGTCCCGGAGTCACCTAGTGCAG,54300 fluorescence intensity (a.u.)
14,GCCTTAACTTTGTGATCATATCTTCATCTTCATTAGGCCTCGGAGTCACCTAGTGCAG,4300 fluorescence intensity (a.u.)
15,CCCGCTTGAATGGATGGCAATCAACACAAGGAACAGACCGCGGAGTCACCTAGTGCAG,13700 fluorescence intensity (a.u.)
16,TTACCAAATTTCACTGTTAACAGCGGTGCGTGGGTATTGACGGAGTCACCTAGTGCAG,6390 fluorescence intensity (a.u.)
17,GTCTAATTGTGATTTTATATTTTAATTAATTATATATTGTCGGAGTCACCTAGTGCAG,34800 fluorescence intensity (a.u.)
18,TTGTTAATTACCTTGTTTAATTAATTTCGCTAGCTTAGATCGGAGTCACCTAGTGCAG,44700 fluorescence intensity (a.u.)
19,TAATACTTAATTAATTATATGCTAAATGCTTCTTCGTTTTCGGAGTCACCTAGTGCAG,27300 fluorescence intensity (a.u.)
20,AGCCTAATTAATTTGTCATTAGCAAATGTTTACTGTAGCACGGAGTCACCTAGTGCAG,57000 fluorescence intensity (a.u.)
21,ATTTCTGATTGGTGAGATGGGTGATTCGGTAGGCCATTGGCGGAGTCACCTAGTGCAG,40100 fluorescence intensity (a.u.)

row,Sequence,binding signal
1,ATTTAATTTAATTTAATTGTTCCTCCTCTTCTTCTTCTCTCGGAGTCACCTAGTGCAG,41000 fluorescence intensity (a.u.)
2,TGGGTCATTTATTGATTATTGTATTATTGTTCCTTATATTCGGAGTCACCTAGTGCAG,10300 fluorescence intensity (a.u.)
3,CATTTACTAATTTGTTTGCTTGATTGTCCTGGCGAAATTGCGGAGTCACCTAGTGCAG,40000 fluorescence intensity (a.u.)
4,TCTGATTGCTGTTAGTTGTTGATGAGATGGAGATGGAGATCGGAGTCACCTAGTGCAG,39900 fluorescence intensity (a.u.)
5,GCCTAATTAATCCGTCATTAGCAAATGTTTATTGTAGCACCGGAGTCACCTAGTGCAG,38200 fluorescence intensity (a.u.)
6,TTTAATTGTTATGAACACGACAATGTAATCGGATCATAGACGGAGTCACCTAGTGCAG,10100 fluorescence intensity (a.u.)
7,GGTTGCTGATTGTATCCTTTACTACTAGATCTTGACTGAGCGGAGTCACCTAGTGCAG,16300 fluorescence intensity (a.u.)
8,GAGCATGATTACTTAAATATTAGCTAATTCTTTCTTTAAACGGAGTCACCTAGTGCAG,15500 fluorescence intensity (a.u.)
9,TGATGATTTGATTTGATTTGATTCAATCTCCAAATCGATCCGGAGTCACCTAGTGCAG,65100 fluorescence intensity (a.u.)
10,AGAAATATTCAATCAAGCTACTGCGCACATATATCTTTATCGGAGTCACCTAGTGCAG,9630 fluorescence intensity (a.u.)
11,TTAATTAACTCAGCTTCTAGTTCATATGACTCTTGCTAATCGGAGTCACCTAGTGCAG,8400 fluorescence intensity (a.u.)
12,GTGTAATTACACTATAATTGCACTATAATTATATCTGTCACGGAGTCACCTAGTGCAG,61500 fluorescence intensity (a.u.)
13,AAATAATGTACAAAAGGTGATAGATGAAACAATAAAGTAGCGGAGTCACCTAGTGCAG,4460 fluorescence intensity (a.u.)
14,GTAATTGGGCTTTCTTTGGGTAGTTATCGCTGGGCTTAATCGGAGTCACCTAGTGCAG,6360 fluorescence intensity (a.u.)
15,CTCTCGCTCGCCATGATTGATCGAGCTCCACCTGCCAATTCGGAGTCACCTAGTGCAG,12900 fluorescence intensity (a.u.)
16,GGTAGTACTTAATTAATCACGCGCTAATAGACCGCTCTGTCGGAGTCACCTAGTGCAG,22600 fluorescence intensity (a.u.)
17,GCCTAATTACGCCATGATTTGATAATGTGGTGCTACAGTACGGAGTCACCTAGTGCAG,41800 fluorescence intensity (a.u.)
18,ATTGATTTAATGAAAATAATTTAATATTATAAATATTACTCGGAGTCACCTAGTGCAG,35700 fluorescence intensity (a.u.)
19,TTATAATTGTAAATTTTACAAATTAGTCCTCACCTGTTCTCGGAGTCACCTAGTGCAG,53400 fluorescence intensity (a.u.)
20,ACTCCCTATTAATTTCCATCACCTTTACCAAACAAGATATCGGAGTCACCTAGTGCAG,6910 fluorescence intensity (a.u.)
21,AATATCCCATGATTGACTAGCTAGATGAATCCATATGGGTCGGAGTCACCTAGTGCAG,36500 fluorescence intensity (a.u.)
